Assay results as given in PubChem BioAssay.
Results filed as inconclusive are left out. Activity calls are given as the source filed them.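 How the source made its calls, unless noted: active means viability loss from added drug above about 55%, and viability with drug at most 40%, in both replicates (limit read from the data, passing the limit was not always enough); inconclusive means both conditions met in only one replicate; inactive means neither replicate meets both conditions.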

Assays:
[1] = reducers of endogenous Her2 protein level, primary screen, SKBR3 breast tumor cells, AlphaScreen, ATP viability (AID 461;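 active means Her2 level under about 52% in both replicate screens, with viability over 70% of control, limit read from the data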;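 on Her2 level: lower value means less Her2 protein in the cells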;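 on viability: percent of carrier control wells set as 100% viability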); details: 18-24 h, measured here: SKBR3 viability, ATP luminescence, at 10 µM
[2] = biological target: Receptor tyrosine-protein kinase erbB-2 (Homo sapiens) (UniProt P04626); test: as above; details: 18-24 h, at 10 µM, stronger effect = lower value
[3] = SK-BR-3 cell growth inhibitors, pilot screen, 24 h, human (AID 572;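 active means viability at or below 10% of carrier control in both of two separate runs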;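 further: compound exposure lasted between 18 and 24 h rather than exactly 24 h; 100% = carrier-treated control wells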); details: SK-BR-3 viability, CellTiter-Glo luminescence, at 10 µM, stronger effect = lower value
[4] = HUVEC growth inhibition – cell-based, human, primary screen (AID 575;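 active means viability at or below 30% in both replicate assays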;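 further: 100% = median of untreated cell wells with 0.1% DMSO on each plate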); details: HUVEC proliferation, CellTiter-Glo luminescence, 72 h; at 10 µM; stronger effect = lower value
[5] = growth inhibitors of H69AR lung tumor, primary screen, human, duplicate replicates (AID 580;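 active means viability at or under a set limit in both replicates, limit being median viability minus 3 SD, cut at about 48% in these data, passing the limit was not always enough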;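 further: 100% = mean luminescence of untreated wells and 0% = no signal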); details: H69AR lung tumor cells viability, ATP luminescence, 72 h; at 10 µM; stronger effect = lower value
[6] = reversal of MRP1-mediated doxorubicin resistance, pilot screen, H69AR cells, doxorubicin co-treatment (AID 601); details: CellTiter-Glo, 72 h, at 10 µM; for differential viability (reversal): stronger effect = higher value
[7] = 384-well plate pilot, post-Golgi transport modulator project, inhibition of yeast transport mutant growth (AID 636; in the data active means inhibition above about 31%); details: absorbance 615 nm, about 18 h, stronger effect = higher value
[8] = growth suppression of yeast trafficking mutant, preliminary HTS, modulators of trafficking downstream of Golgi apparatus project, 1536-format plate, OD 615 nm (AID 637; in the data active means inhibition above about 30%); details: yeast transport mutant growth, absorbance 615 nm, 18 h; stronger effect = higher value
[9] = OD615 S. cerevisiae growth inhibition, permissive medium, pilot counter-assay, permissive growth control for S. cerevisiae lifespan shortening project (AID 705;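 active means growth inhibition above 25% in both replicates, a cutoff set 3 SD above the mean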); details: OD615, 24 h, at 10 µM, stronger effect = higher value
[10] = Restrictive medium S. cerevisiae growth inhibition, OD615, pilot screen of yeast lifespan reduction project, restrictive growth control (AID 706;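 active means growth inhibition above a set limit, 3 SD over mean compound inhibition, in both replicates, cut at about 43% in these data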;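 further: modified DeaD lifespan yeast strain shifted to restrictive glucose medium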); details: OD615, 48 h, at 10 µM, stronger effect = higher value
[11] = viability gain of MRP-1-high H69AR cells under doxorubicin, pilot screen, MRP-1 activator project, CellTiter-Glo, duplicate (AID 807;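 active means viability increase at or above a cutoff of the median across tested compounds plus 3 SD, cut at about 8.5% in these data, passing the limit was not always enough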;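 further: compound pretreatment 18-22 h then 72 h combined with doxorubicin; 0% = doxorubicin alone and 100% = vehicle without doxorubicin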); details: H69AR viability with doxorubicin, CellTiter-Glo luminescence; at 10 µM; stronger effect = higher value
[12] = growth suppression of beta-catenin knockout HCT116, pilot screen, human colon tumor cells (AID 823;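 active means cell viability at or below a set limit in both duplicate runs, the limit being the all-compound median minus 4 SD, cut at about 23% in these data, passing the limit was not always enough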;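 further: 0% = wells killed by 20 µM Hyamine and 100% = untreated DMSO cell wells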); details: CellTiter-Glo, 60 h, at 10 µM, stronger effect = lower value
[13] = growth suppression of PTEN-deleted HCT116, pilot screen, cell-based, HCT116 clonal line, CellTiter-Glo (AID 824;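 active means viability at or below 27.92% in each of two runs, the all-compound median minus 4 SD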;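 further: 0% = 20 µM Hyamine control and 100% = vehicle cell control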); details: 60 h, at 10 µM, stronger effect = lower value
[14] = inhibitors of the yeast RAM network, pilot screen, dse1pr::URA3 reporter, 5-FOA selection (AID 869;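 active means inhibition over a set limit, the all-compound mean plus 3 SD, in both replicate runs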;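 further: 0% = DMSO wells with no growth and 100% = 10 µM 1-NA-PP1 with full growth; RAM network block rescues cells from 5-FOA so hits raise OD615 growth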); details: S. cerevisiae dse1pr::URA3 5-FOA growth, OD615, 2 d; at 10 µM; stronger effect = higher value; strain carries analog-sensitive mutant Cbk1 kinase
[15] = RAM signaling pathway blockade in yeast – S. cerevisiae, Pdr1DBD-CYC8 efflux-inhibited sensitized strain, primary screen (AID 1298;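 active means RAM network inhibition above 8.4% in each of two replicates, 3 SD over the compound average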;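 further: 0% = DMSO untreated cells without growth and 100% = 10 µM 1-NA-PP1 full growth; higher means more yeast growth rescued from 5-FOA killing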); details: S. cerevisiae cbk1-as DSE1-URA3 strain, 5-FOA growth OD615, 2 d; at 50 µM; stronger effect = higher value
[16] = H69AR cells + 2 uM doxorubicin, measured here: viability with 2 uM doxorubicin, stronger effect = lower value
[17] = H69AR cells, compound alone cytotoxicity

Chain of Receptor tyrosine-protein kinase erbB-2 (Homo sapiens) (P04626 whole entry, looked up): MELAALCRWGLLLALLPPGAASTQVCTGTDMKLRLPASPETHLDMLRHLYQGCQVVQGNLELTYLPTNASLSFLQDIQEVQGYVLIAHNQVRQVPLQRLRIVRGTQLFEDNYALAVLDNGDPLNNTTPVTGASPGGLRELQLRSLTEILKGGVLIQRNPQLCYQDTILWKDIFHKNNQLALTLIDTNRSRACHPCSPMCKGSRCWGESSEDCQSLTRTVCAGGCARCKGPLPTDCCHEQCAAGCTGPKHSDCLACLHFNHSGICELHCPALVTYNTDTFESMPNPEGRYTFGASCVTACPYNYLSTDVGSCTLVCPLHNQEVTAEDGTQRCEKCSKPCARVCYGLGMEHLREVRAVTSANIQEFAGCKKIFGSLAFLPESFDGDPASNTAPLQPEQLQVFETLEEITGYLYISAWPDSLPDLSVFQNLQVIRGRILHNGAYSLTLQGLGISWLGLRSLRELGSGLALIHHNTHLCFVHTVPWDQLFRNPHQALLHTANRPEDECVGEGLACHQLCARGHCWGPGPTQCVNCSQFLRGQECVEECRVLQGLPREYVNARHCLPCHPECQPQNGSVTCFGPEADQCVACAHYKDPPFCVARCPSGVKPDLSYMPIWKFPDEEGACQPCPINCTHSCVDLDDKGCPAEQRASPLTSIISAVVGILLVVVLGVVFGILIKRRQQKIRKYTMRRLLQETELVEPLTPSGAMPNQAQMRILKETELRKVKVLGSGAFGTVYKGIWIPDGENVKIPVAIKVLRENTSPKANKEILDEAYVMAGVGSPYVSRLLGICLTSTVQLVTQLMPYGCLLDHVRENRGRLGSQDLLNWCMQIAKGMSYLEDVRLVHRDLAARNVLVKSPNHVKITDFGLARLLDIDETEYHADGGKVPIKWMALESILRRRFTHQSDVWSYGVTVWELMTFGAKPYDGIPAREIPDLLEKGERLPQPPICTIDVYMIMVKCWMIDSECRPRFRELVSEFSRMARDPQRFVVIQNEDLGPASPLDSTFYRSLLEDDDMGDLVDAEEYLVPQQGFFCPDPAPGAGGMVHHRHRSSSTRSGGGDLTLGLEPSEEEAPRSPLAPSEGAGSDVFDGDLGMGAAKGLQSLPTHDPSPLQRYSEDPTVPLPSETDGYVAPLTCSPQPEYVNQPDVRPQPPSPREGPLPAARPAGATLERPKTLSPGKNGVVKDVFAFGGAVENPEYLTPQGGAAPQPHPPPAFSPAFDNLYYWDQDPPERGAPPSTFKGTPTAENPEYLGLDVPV

Row | Compound | viability [1] [%] | Her2 level [2] | viability [3] | viability [4] | viability [5] | differential viability (reversal) ([6]; H69AR cells + 2 uM doxorubicin) | viability [6, 16] [%] | viability [6, 17] [%] | inhibition [7] | inhibition [8] | growth inhibition [9] | growth inhibition [10] | viability increase [11] | viability [12] | viability [13] | inhibition [14] | RAM network inhibition [15]
1 | O=C(CSc1nc(-c2ccco2)cc(C(F)(F)F)n1)NCCCn1ccnc1 | 94 | 93% (inactive) | 94% (inactive) | 64.9% (inactive) | 94.7% (inactive) | -4.19% (inactive) | 98.9 | 94.7 | -2.53% (inactive) | -2.3% (inactive) | -8.51% (inactive) | -15.7% (inactive) | -0.15% (inactive) | 98.6% (inactive) | 96.3% (inactive) | 1.44% (inactive) | 9.1% (inactive)
2 | COc1ccc(-c2nc(C)c(C(C)=O)n2O)cc1OC | 89 | 112% (inactive) | 89% (inactive) | 91% (inactive) | 94.9% (inactive) | 9.6% (inactive) | 85.3 | 94.9 | -2.05% (inactive) | -8.33% (inactive) | -5.41% (inactive) | 6.06% (inactive) | -1.91% (inactive) | 96.5% (inactive) | 90.1% (inactive) | 1.42% (inactive) | 2.4% (inactive)
3 | CSc1nc2ccccc2c(=O)n1N | 109 | 94.5% (inactive) | 109% (inactive) | 93.9% (inactive) | 97.5% (inactive) | 4.46% (inactive) | 93.1 | 97.5 | -3.78% (inactive) | -1.48% (inactive) | -16.4% (inactive) | 6.12% (inactive) | -1.1% (inactive) | 92.2% (inactive) | 103% (inactive) | 1.75% (inactive) | 4.29% (inactive)
4 | CN1CCC(NC(=O)c2cccs2)CC1 | 106 | 90% (inactive) | 106% (inactive) | 84.7% (inactive) | 91% (inactive) | 7.9% (inactive) | 83.1 | 91 | -4.13% (inactive) | 7.5% (inactive) | 9.33% (inactive) | 17.3% (inactive) | -0.16% (inactive) | 96.7% (inactive) | 94.9% (inactive) | 0.86% (inactive) | 1.18% (inactive)
5 | COc1ccc(NC(=O)CSc2nc3c(c(=O)n2-c2ccc(F)cc2)SCC3)cc1 | 100 | 102% (inactive) | 100% (inactive) | 81.3% (inactive) | 95.5% (inactive) | 3.3% (inactive) | 92.2 | 95.5 | -6.27% (inactive) | -1.15% (inactive) | -8.95% (inactive) | -14.3% (inactive) | 0.22% (inactive) | 94% (inactive) | 90.7% (inactive) | -0.265% (inactive) | 3.09% (inactive)
6 | CCOC(=O)c1ccc2[nH]c3c(c2c1)CN(C)CC3 | 94 | 87.5% (inactive) | 94% (inactive) | 86.6% (inactive) | 93.7% (inactive) | 7.91% (inactive) | 85.8 | 93.7 | -4.27% (inactive) | -0.83% (inactive) | -4.7% (inactive) | 10.1% (inactive) | 0.26% (inactive) | 44% (inactive) | 56.9% (inactive) | 0.51% (inactive) | 0.47% (inactive)
7 | COc1ccc2c(c1OC)C(=O)OC2CC(=O)c1ccc(O)cc1 (stereo not given) | 100 | 111% (inactive) | 100% (inactive) | 106% (inactive) | 87.3% (inactive) | -3.06% (inactive) | 90.4 | 87.3 | 1.3% (inactive) | -4.17% (inactive) | -11.6% (inactive) | -10.6% (inactive) | -0.29% (inactive) | 102% (inactive) | 107% (inactive) | 0.365% (inactive) | 4.28% (inactive)
8 | COc1ccccc1S(=O)(=O)Cc1ccc(C(=O)N2CCN(c3ccccn3)CC2)o1 | 101 | 84.5% (inactive) | 101% (inactive) | 87.8% (inactive) | 88.9% (inactive) | 6.81% (inactive) | 82.1 | 88.9 | -3.47% (inactive) | -1.97% (inactive) | -6.28% (inactive) | -10.3% (inactive) | -1.97% (inactive) | 92.8% (inactive) | 85.1% (inactive) | 0.76% (inactive) | 0.78% (inactive)
9 | CCc1nnc(NC(=O)COC(=O)CN2C(=O)c3ccccc3C2=O)s1 | 104 | 101% (inactive) | 104% (inactive) | 104% (inactive) | 109% (inactive) | 7.39% (inactive) | 101 | 109 | -9.32% (inactive) | -6.19% (inactive) | 2.25% (inactive) | 1.2% (inactive) | -1.95% (inactive) | 96.8% (inactive) | 89.8% (inactive) | 0.785% (inactive) | 5.31% (inactive)
10 | Cc1ccc(-c2noc(COc3ccccc3C)n2)cc1 | 72.5 | 92% (inactive) | 72.5% (inactive) | 102% (inactive) | 96.9% (inactive) | 10.6% (inactive) | 86.3 | 96.9 | -1.2% (inactive) | 1.61% (inactive) | -13.7% (inactive) | -16.5% (inactive) | 3.84% (inactive) | 93% (inactive) | 103% (inactive) | 0.065% (inactive) | 0% (inactive)
